Test results: PubChem BioAssay (NCATS)
Records with an inconclusive call do not appear. Unmarked numbers belong to inactive results. The call rests on the fitted dose curve; in most records, active means well fitted curve in the direction sought with a large enough effect; inconclusive means small, poorly fitted or top-dose-only effect, or another doubt; inactive means no such curve, though single readings can be large or run the other way.

assay: qHTS Assay for Identifying Gametocytocidal Compounds (AID 743244);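 further: actives lower the fluorescent signal which means gametocytes are killed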; settings: P. falciparum 3D7 stage III-V gametocytes, alamarBlue, 72 h; max response: active compounds read low
Procedure, shortened: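 P. falciparum 3D7 stage III–V gametocytes (20,000 cells/well) were exposed to compounds for 72 h at 37 °C, 5% CO2. AlamarBlue was then added for 24 h; decreased resorufin fluorescence (Ex 525/Em 598 nm) indicated loss of viability.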
On the % scale 0 is the no-effect control and ±100 the full control effect.

| SMILES | max response [%] |
| --- | --- |
| CCCCC[C@H](O)/C=C/[C@H]1[C@H](O)CC(=O)[C@@H]1C/C=C\CCCC(=O)O | 5.55 |
| CCC(C(=O)NC(N)=O)c1ccccc1 (centres undefined) | 7.61 |
| CCCCC/C=C\CCC(=O)N[C@H]1[C@H](Oc2c3cc4cc2Oc2ccc(cc2Cl)[C@@H](O[C@@H]2O[C@H](CO)[C@@H](O)[C@H](O)[C@H]2NC(C)=O)[C@@H]2NC(=O)[C@H](NC(=O)[C@@H]4NC(=O)[C@H]4NC(=O)[C@@H](Cc5ccc(c(Cl)c5)O3)NC(=O)[C@H](N)c3ccc(O)c(c3)Oc3cc(O)cc4c3)c3ccc(O)c(c3)-c3c(O[C@H]4O[C@H](CO)[C@@H](O)[C@H](O)[C@@H]4O)cc(O)cc3[C@@H](C(=O)O)NC2=O)O[C@H](CO)[C@@H](O)[C@@H]1O | -6.11 |
| C[S+](C)CCC(N)C(=O)O (centres undefined) | 3.96 |
